# Results as given in PubChem BioAssay AID2517 (National Center for Advancing Translational Sciences (NCATS), 2010).
# Several values for one entry are separate records, joined by “and”; a condition that tells them apart may be missing. Identical values can stand only once. Out of some 350,000 compounds screened, about 1,200 (0.34%) were called active. Entries that show only a call come without a potency. Inconclusive results (about 3%) are left out. Calls come from the whole dose curve; as a rule, active = well fitted inhibition curve with a large enough effect; inconclusive = small, poorly fitted or top-dose-only effect; inactive = no such curve, though single readings can be large or run the other way. Many of the other results were omitted from the sample, so actives are more common in it than they were. Some compounds were tested as several samples or in several runs, with calls that do not always agree.
# Target: DNA repair nuclease/redox regulator APEX1 (Homo sapiens) (UniProt P27695)
# Assay: qHTS Assay for Inhibitors of the Human Apurinic/apyrimidinic Endonuclease 1 (APE1); note: nearly all actives have a fitted effect of over 55% in size
# Settings: recombinant APE1, TAMRA/BHQ-2 abasic DNA cleavage fluorescence; series mostly up to 65.8 µM
# Source text: The apurinic/apyrimidinic endonuclease APE1 is the primary mammalian enzyme responsible for the removal of abasic (or AP) sites in DNA and functions centrally in the base excision DNA repair (BER) pathway. […] Thus, targeting APE1 could improve the efficacy of current treatment paradigms by promoting selective sensitization or protection of diseased and normal cells, respectively.
# Inhibition of APE1 activity was screened by utilizing double-stranded short substrate containing tetrahydrofuran (THF) abasic site labeled with rhodamine-type fluorophore (TAMRA) at the 5'-end and with non-fluorescent Black Hole Quencher-2 (BHQ-2) at the opposing 3'-end. An increase in the fluorescence intensity due to incision of the abasic site by APE1 was used to measure the enzyme activity.
# NIH Chemical Genomics Center [NCGC]
# NIH Molecular Libraries Probe Centers Network [MLPCN]
# Assay Provider: David M. Wilson, III, National Institute on Aging, NIH
# Three uL of enzyme solution (0.75 nM APE1 final concentration) was dispensed to 1536-well Greiner black solid bottom plates. […] The plates were incubated for 15 min at room temperature, and then 1 uL of substrate solution (50 nM final concentration of TAMRA/BHQ-2) was added to start the reaction. The plates were immediately transferred into ViewLux High-throughput CCD imager (Perkin-Elmer) in order to measure the reaction progress in kinetic mode (three reads every 60 seconds) using 525 nm excitation and 598 nm emission fluorescence protocol. The fluorescence intensity difference between the third and the first time points was used to compute reaction progress. Results were normalized to buffer only columns and NSC13755 positive controls and negative control DMSO treated wells.
# Potency is the fitted concentration of half-maximal effect.
# Chain of DNA repair nuclease/redox regulator APEX1 (Homo sapiens) (P27695 whole entry, looked up): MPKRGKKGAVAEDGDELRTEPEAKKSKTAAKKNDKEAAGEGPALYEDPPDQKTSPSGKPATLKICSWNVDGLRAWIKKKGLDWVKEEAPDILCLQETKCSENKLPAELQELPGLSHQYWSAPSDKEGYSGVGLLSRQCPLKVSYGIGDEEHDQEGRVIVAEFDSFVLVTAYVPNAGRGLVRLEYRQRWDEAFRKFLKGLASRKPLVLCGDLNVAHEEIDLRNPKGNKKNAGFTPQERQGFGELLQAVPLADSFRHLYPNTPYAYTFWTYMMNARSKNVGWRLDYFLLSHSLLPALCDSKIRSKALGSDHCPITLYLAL
Structure (SMILES),Potency,"activity change, negative = inhibition"
CCOc1cc(N2CCOCC2)c(OCC)cc1NC(=O)C1=NN(c2cccc(C)c2)C(=O)CC1,inactive,–
CN(C)C1C(=O)C(C(N)=O)=C(O)[C@@]2(O)C(=O)C3=C(O)c4c(O)cccc4[C@@](C)(O)C3C[C@@H]12 (stereo not given in full),inactive,–
CCC12CCN(CCc3ccccc3)CC1Oc1c(O)cccc12 (stereo not given),inactive,–
CC(C)CC(C)Nc1ccc(Nc2ccccc2)cc1 (stereo not given),inactive,–
N#CC(C#N)=Cc1cc(O)c(O)c([N+](=O)[O-])c1,5.62 µM (active),–
ClCCBr,inactive,–
Cc1cc(-c2n[nH]c(=S)n2-c2ccc(C)c(C)c2)no1,inactive,–
C=CCOC(=O)c1ccccc1C(=O)OCC=C,inactive,–
C[C@H]1C/C=C/[C@@H]2[C@@H]3O[C@]3(C)[C@@H](C)[C@H]3[C@H](Cc4ccccc4)NC(=O)[C@]32OC(=O)O/C=C/[C@](C)(O)C1=O,inactive,–
NCCCCC(N)C(=O)O (stereo not given),inactive,–
CC(C)Nc1nc(Cl)nc(NC(C)C)n1,inactive and 22.4 µM (active),–
N#Cc1cc(Br)c(O)c(Br)c1,inactive,–
CC[N+](C)(CC)CCC[n+]1c(-c2ccccc2)c2cc(N)ccc2c2ccc(N)cc21,2.12 µM (active),–
Cc1nc(SCC(=O)NC2CCCC2)[nH]c(=O)c1C,–,63.8% [at 12.4 µM] (inactive)
CCc1ccc(C2C(C#N)=C(N)Oc3n[nH]c(CC(=O)OC)c32)cc1 (stereo not given),inactive,–
C[C@]12CC[C@@H]3C(=CCc4cc(O)ccc43)[C@@H]1CCC2=O,inactive,–
CC(C)(C)C(O)(CCc1ccc(Cl)cc1)Cn1cncn1 (stereo not given),inactive,–
Cc1ccnc(-n2c(C)cc(/C=C3\C(=O)NC(=S)N(C)C3=O)c2C)c1,inactive,–

Structure (SMILES),Potency,"activity change, negative = inhibition"
O=C(OCC1O[C@@H](OC(=O)c2cc(O)c(O)c(O)c2)[C@@H](OC(=O)c2cc(O)c(O)c(O)c2)[C@@H](OC(=O)c2cc(O)c(O)c(O)c2)[C@@H]1OC(=O)c1cc(O)c(O)c(O)c1)c1cc(O)c(O)c(O)c1 (stereo not given in full),0.0112 µM (active),–
CC(C)(c1ccccc1)c1ccc(O)cc1,inactive,–
CCCCC#N,inactive,–
N#CCCCl,inactive,–
Cc1c(C(=O)O)cccc1-n1c(C)cc(/C=C2\C(=O)NC(=O)N(c3ccc4c(c3)OCO4)C2=O)c1C,14.1 µM (active),–
CC(=O)c1ccc(-c2ccc(Cn3c(C)nc4cc(N)c(C)nc43)cc2)cc1,inactive,–
CCCCCCCCCCCCN=C(N)N,inactive,–
O=c1cc(-c2ccc(O)cc2)oc2c([C@@H]3O[C@H](CO)[C@@H](O)[C@H](O)[C@H]3O)c(O)cc(O)c12,8.91 µM (active),–
CC(C)COC(=O)n1c(=O)oc2ccc(S(=O)(=O)N3CCCCC3)cc21,inactive,–
CC(=O)[O][Sn]([c]1ccccc1)([c]1ccccc1)[c]1ccccc1,inactive,–
ClC(Cl)=C(Cl)C(Cl)=C(Cl)Cl,inactive,–
CC(CCn1cccn1)NC(=O)CCc1nnc(CCc2ccccc2)o1 (stereo not given),inactive,–
Clc1ccccc1,inactive,–
CC(Cl)Cl,inactive,–
COc1ccc(N2C(=O)/C(=C/c3ccco3)C(=O)NC2=S)cc1,0.67 µM (active),–
C=CC#N,inactive,–
CCN(CC)c1nc(C)cc(OP(=S)(OC)OC)n1,inactive,–
